22 sequences from the OligoGym collection can be followed below.
Also: reference of the scale not given here.

The target in one experiment is FBXL3. Kind of experiment: pooled miR-30 sensor sort-seq; sequence = guide strand. The note with it: shRNA.
As for TATGGAAGTGTGTCTGTCCAGG, the sensor-assay potency score (higher = more potent) is -0.66.

Take TTGCACACACTACTAGTTCAAC: the sensor-assay potency score (higher = more potent) is -1.05.

The sequence TACTTGGAGAATAATGTCCTGA yielded a sensor-assay potency score (higher = more potent) of 0.112.

For the sequence TTCCTTGCTGCTGTCCACCTTG, the sensor-assay potency score (higher = more potent) was -0.442.

As for TTTAATAATCTGTTTGATCAGC, the sensor-assay potency score (higher = more potent) was -0.685.

Regarding TACTGGAGTATCATCTATCTTA, the sensor-assay potency score (higher = more potent) was -0.0234.

On to TACTCTTCTGAATAGTATGGAA, for which the sensor-assay potency score (higher = more potent) was -0.502.

In turn, TACATCACTAAGTTCACTTTGG registered a sensor-assay potency score (higher = more potent) of 0.0732.

As to TAACTCTTCATCAAGTGGCCGT, the sensor-assay potency score (higher = more potent) was -0.249.

Sequence TTGCTTGAAATTAAGGTGCTAT showed a sensor-assay potency score (higher = more potent) of 0.353.

The target of the next experiment is FBXO25. The experiment is described as above. The note with it: shRNA.
TATTGAATATTTCTCCATCTTC: the sensor-assay potency score (higher = more potent) was -0.493.

The sequence TTGACCACATAATTGAACCTTC yielded a sensor-assay potency score (higher = more potent) of 0.213.

For TAATCCAACTCCATCCAGGAGA, the sensor-assay potency score (higher = more potent) is -0.761.

As for TGTGTCTCCGTACTGCTCCTTC, the sensor-assay potency score (higher = more potent) is -0.185.

In the case of TCACTAAGCATATACAACGTGG, the sensor-assay potency score (higher = more potent) is -0.518.

TCTGTCTTAATCCAACTCCATC: the sensor-assay potency score (higher = more potent) is -1.72.

As for TTCACTTGCTTAGTCATCTGAA, the sensor-assay potency score (higher = more potent) stood at 0.836.

In the case of TCTTAATCCAACTCCATCCAGG, the sensor-assay potency score (higher = more potent) was -0.487.

With TAGGTCTTGCAGAAGATCTTTG, the sensor-assay potency score (higher = more potent) is -0.731.

Consider TTTTTTTCGATGCATATTCATG, for which the sensor-assay potency score (higher = more potent) is -0.983.

As to ATATCTTGAATTGCACTTGAGA, the sensor-assay potency score (higher = more potent) is -0.85.

As for TTCACTAAGCATATACAACGTG, the sensor-assay potency score (higher = more potent) was -0.104.
